Laboratory results reported in ChEMBL document CHEMBL3988442, “University of Dundee, Small-Polar-MMV Screening Library” (2021).
For some of these results: Potency and affinity values are given separately.

Tests used:
Parameters in all cases: scale not given: direction of the effect not stated beside the values
[1] = biological target: Protein translocase subunit SecA (Escherichia coli (strain K12)) (UniProt P10408); assay: Assay to Identify E. coli SecA ATPase Inhibitors; type: functional; details: 30 µM
[2] = biological target: T1, Ubiquitin-activating enzyme e1, putative (Leishmania donovani (strain BPK282A1)) (UniProt E9BSI1); assay: Leishmania donovani Ubiquitin Activating Enzyme (LdE1); type: functional; details: 30 µM
T1 sequence (whole entry): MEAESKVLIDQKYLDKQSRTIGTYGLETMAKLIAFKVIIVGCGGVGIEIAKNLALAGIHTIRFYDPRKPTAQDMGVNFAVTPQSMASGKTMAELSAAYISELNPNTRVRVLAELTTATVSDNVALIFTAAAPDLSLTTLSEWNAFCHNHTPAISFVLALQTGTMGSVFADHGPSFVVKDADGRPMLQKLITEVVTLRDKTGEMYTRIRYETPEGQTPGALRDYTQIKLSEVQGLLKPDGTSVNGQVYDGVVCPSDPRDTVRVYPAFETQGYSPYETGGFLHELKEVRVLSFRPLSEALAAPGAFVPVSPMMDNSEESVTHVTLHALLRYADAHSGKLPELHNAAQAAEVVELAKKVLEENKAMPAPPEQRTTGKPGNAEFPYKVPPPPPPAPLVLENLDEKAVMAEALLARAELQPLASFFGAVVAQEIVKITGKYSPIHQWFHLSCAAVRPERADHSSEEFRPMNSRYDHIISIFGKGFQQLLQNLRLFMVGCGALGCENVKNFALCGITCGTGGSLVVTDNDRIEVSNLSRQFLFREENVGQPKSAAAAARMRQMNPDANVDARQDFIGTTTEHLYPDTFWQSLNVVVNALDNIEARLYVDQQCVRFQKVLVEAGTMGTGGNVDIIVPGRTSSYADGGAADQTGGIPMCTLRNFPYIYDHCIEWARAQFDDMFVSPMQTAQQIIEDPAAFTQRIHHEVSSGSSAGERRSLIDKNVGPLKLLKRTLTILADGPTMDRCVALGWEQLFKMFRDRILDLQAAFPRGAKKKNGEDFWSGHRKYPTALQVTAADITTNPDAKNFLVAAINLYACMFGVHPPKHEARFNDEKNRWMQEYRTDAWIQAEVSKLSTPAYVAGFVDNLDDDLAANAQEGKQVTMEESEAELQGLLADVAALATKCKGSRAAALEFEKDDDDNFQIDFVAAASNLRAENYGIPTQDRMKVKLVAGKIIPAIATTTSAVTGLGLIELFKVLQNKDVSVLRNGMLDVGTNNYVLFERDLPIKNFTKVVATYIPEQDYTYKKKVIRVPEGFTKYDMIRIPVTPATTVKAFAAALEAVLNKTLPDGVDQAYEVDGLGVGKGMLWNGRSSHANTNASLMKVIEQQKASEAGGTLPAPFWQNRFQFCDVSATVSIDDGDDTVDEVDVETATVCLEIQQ

[3] = biological target: AMP-activated protein kinase, AMPK (Homo sapiens) (UniProt P54646+O43741+P54619+Q9UGJ0+Q9Y478+Q13131+Q9UGI9); assay: AMP-dependent Kinase enzyme assay. An in vitro enzyme assay that detects ADP turnover that is directly proportional to AMPK activity. This uses naive AMPK that is activated during the assay with MK-8722; type: functional; details: 30 µM
[4] = biological target: Sialic acid-binding Ig-like lectin 9 (Homo sapiens) (UniProt Q9Y336); assay: Hs-Siglec9 ALPHAscreen SOP 20170721; details: 10 µM
Trypanosoma cruzi = assay: Trypanosoma cruzi phosphomannomutase and mannose-1-phosphate guanylyltransferase assay; type: functional; details: 10 µM
[5] = biological target: T2, Arginase-2, mitochondrial (Homo sapiens) (UniProt P78540); assay: in vitro enzyme assay to detect the production of urea directly proportional to the activity of Arginase II; type: functional; details: 33.3 µM; also: in the data most compounds retested in dose-response had high values
T2 sequence (whole entry): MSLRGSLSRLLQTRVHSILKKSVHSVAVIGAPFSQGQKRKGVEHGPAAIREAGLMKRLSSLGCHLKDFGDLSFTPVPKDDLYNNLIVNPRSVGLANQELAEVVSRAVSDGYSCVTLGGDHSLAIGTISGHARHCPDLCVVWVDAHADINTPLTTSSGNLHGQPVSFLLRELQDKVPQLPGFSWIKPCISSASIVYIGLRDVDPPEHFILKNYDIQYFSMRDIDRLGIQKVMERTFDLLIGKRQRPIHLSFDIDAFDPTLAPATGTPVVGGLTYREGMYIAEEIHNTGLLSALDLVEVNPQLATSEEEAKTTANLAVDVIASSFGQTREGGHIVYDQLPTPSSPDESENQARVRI

[6] = biological target: T3, Proteasome subunit beta (Trypanosoma cruzi) (UniProt O96673); assay: Trypanosoma cruzi proteasome chymotrypsin-like activity (TcProtChymo) assay.; also: in the data most compounds retested in dose-response had high values; type: functional; details: 9.37 µM
T3 sequence (whole entry): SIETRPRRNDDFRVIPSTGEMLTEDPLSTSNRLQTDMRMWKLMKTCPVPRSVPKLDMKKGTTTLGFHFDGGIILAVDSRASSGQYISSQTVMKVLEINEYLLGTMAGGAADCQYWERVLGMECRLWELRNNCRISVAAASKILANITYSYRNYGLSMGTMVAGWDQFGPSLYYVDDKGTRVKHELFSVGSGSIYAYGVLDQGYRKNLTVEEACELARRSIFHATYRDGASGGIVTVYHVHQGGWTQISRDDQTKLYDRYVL

Homo sapiens = organism: Homo sapiens; assay: To identify inhibition of the IFN signalling (Jak-Stat) pathway via expression of an eGFP reporter gene under the control of an IFN-stimulated response element (ISRE) containing MxA promoter.; type: functional; details: 30 µM
[7] = biological target: T4, Tyrosyl-tRNA synthetase, putative (Trypanosoma cruzi (strain CL Brener)) (UniProt Q4DSP6); assay: Trypanosoma cruzi tyrosyl tRNA synthetase (TcYRS) _High Tyrosine SOP; type: functional; details: 30 µM; also: in the data most compounds retested in dose-response had high values
T4 sequence (whole entry): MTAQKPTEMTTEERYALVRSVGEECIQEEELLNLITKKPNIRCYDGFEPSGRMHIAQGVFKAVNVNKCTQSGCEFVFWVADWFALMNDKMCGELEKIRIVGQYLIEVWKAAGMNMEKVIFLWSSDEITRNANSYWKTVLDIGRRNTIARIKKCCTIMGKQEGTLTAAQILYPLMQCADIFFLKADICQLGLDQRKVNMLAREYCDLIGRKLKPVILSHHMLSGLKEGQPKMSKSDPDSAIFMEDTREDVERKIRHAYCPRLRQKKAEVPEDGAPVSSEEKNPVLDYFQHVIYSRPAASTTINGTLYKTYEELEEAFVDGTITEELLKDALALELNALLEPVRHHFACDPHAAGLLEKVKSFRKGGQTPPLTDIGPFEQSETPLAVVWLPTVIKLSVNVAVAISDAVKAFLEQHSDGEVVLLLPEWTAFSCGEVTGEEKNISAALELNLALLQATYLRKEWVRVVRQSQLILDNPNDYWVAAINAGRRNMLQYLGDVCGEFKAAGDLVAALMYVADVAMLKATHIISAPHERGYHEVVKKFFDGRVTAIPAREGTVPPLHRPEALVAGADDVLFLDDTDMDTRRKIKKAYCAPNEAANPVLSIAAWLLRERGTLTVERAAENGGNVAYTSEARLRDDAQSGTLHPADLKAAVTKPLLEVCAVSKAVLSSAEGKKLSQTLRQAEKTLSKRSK

[8] = biological target: T4, Tyrosyl-tRNA synthetase, putative (Trypanosoma cruzi (strain CL Brener)); assay: Trypanosoma cruzi tyrosyl tRNA synthetase (TcYRS) SOP; type: functional; details: 30 µM
[9] = biological target: Chromo domain-containing protein 1 (Saccharomyces cerevisiae (strain ATCC 204508 / S288c) (Baker's yeast)) (UniProt P32657); assay: ScCHD-1 Enzyme Inhibition Assay; type: functional; details: 30 µM; also: in the data most compounds retested in dose-response had high values
Chain of Chromo domain-containing protein 1 (Saccharomyces cerevisiae (strain ATCC 204508 / S288c) (Baker's yeast)) (P32657 whole entry, the tested form may be a part): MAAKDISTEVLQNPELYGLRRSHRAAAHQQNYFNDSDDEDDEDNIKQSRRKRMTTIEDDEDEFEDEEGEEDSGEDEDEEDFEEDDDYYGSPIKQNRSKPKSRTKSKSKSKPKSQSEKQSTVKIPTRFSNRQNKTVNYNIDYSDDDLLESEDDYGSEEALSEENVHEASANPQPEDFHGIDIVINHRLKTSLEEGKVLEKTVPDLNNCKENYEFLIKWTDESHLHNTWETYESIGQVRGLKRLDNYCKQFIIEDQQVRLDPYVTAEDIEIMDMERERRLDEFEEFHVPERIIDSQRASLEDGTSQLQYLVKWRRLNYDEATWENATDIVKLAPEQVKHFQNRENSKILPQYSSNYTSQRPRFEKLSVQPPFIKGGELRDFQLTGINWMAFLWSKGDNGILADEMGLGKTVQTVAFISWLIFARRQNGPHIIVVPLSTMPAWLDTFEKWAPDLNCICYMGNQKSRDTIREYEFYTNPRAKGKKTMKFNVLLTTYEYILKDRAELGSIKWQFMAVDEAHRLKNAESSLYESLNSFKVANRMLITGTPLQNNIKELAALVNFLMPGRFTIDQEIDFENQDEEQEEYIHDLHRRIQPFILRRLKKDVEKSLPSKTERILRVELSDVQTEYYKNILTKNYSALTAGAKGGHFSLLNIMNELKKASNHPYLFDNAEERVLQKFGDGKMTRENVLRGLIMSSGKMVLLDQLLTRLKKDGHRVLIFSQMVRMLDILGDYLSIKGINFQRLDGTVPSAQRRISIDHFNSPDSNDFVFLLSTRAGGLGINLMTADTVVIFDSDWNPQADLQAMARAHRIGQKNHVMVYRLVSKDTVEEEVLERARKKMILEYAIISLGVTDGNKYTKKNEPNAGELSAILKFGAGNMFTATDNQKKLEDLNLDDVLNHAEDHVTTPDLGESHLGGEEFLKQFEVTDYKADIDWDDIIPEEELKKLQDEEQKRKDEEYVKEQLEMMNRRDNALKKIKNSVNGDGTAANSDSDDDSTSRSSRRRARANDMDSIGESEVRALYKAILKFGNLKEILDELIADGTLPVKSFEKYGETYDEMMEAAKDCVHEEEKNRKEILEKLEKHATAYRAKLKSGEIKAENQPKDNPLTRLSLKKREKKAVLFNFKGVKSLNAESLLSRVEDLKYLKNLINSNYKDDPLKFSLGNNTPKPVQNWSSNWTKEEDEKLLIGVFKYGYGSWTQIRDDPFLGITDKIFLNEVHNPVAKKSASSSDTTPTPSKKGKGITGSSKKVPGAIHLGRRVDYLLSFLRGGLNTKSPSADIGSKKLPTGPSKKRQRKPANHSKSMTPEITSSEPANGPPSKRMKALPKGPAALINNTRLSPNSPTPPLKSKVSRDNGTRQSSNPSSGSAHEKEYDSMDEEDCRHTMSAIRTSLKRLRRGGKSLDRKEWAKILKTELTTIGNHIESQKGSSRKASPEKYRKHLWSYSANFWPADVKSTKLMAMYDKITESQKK

Chain of Protein translocase subunit SecA (Escherichia coli (strain K12)) (P10408 whole entry): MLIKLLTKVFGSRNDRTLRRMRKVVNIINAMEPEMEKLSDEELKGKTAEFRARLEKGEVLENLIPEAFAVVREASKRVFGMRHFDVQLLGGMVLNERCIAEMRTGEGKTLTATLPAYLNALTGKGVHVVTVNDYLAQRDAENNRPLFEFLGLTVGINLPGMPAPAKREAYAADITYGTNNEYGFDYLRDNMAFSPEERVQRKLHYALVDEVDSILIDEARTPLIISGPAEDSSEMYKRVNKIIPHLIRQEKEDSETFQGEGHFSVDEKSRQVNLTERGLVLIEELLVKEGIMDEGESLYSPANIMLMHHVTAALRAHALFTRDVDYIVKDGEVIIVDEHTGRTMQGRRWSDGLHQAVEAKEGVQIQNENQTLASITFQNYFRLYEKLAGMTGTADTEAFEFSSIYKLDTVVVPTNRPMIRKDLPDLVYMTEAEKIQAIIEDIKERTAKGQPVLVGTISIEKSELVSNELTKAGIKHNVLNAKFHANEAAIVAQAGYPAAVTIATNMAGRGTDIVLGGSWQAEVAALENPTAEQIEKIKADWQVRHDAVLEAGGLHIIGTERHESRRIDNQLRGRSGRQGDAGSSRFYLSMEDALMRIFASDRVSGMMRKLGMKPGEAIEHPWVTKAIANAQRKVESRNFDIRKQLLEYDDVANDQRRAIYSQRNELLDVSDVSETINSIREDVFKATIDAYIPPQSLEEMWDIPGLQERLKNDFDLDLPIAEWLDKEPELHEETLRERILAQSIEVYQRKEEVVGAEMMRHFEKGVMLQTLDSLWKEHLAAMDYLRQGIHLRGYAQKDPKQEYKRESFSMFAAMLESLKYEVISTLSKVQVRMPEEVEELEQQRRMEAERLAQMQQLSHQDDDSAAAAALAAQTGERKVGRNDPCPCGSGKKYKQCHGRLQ
Chain of Sialic acid-binding Ig-like lectin 9 (Homo sapiens) (Q9Y336 whole entry): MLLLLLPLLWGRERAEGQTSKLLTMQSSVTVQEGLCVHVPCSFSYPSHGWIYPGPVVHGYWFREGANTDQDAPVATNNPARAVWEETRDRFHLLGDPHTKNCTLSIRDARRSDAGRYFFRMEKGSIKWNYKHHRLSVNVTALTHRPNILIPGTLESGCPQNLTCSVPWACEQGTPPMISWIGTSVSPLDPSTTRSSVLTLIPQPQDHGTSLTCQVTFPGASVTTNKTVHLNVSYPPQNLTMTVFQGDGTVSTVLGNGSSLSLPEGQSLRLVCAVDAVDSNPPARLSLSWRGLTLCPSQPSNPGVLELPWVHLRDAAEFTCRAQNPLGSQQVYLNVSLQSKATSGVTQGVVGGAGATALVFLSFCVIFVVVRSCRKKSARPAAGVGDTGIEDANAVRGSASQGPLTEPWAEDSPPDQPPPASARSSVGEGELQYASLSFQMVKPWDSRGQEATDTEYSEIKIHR

SMILES: CSCC(=O)N1CCC2(CC1)c1ccccc1CC2O (stereo unspecified)
- Percent Effect [1]: -1.39%
- Percent Effect [2]: 18.2%
- Percent Effect [3]: 10.7%
- Percent Effect [4]: 2.45%
- Percent Effect (Trypanosoma cruzi): 2.26%
- Percent Effect [5]: -4.14%
- Percent Effect [6]: 18.5%
- Percent Effect (Homo sapiens): 5.92%
- Percent Effect [7]: 5.38%
- Percent Effect [8]: 11.1%
- Percent Effect [9]: -3.92%

SMILES: Cc1cnn(C2CCCN(C(=O)c3ccc(N(C)C)nn3)C2)c1 (stereo unspecified)
- Percent Effect [1]: -3.44%
- Percent Effect [2]: 15.6%
- Percent Effect [3]: 1.44%
- Percent Effect [4]: -3.44%
- Percent Effect (Trypanosoma cruzi): -5.62%
- Percent Effect [5]: -2.85%
- Percent Effect [6]: -1.01%
- Percent Effect (Homo sapiens): 33.7%
- Percent Effect [7]: 4.85%
- Percent Effect [8]: 12.2%
- Percent Effect [9]: -8.48%

SMILES: COC(=O)c1ccc(N2CCN(C(=O)c3ccncc3)C(C)C2)cc1 (stereo unspecified)
- Percent Effect [1]: -4.64%
- Percent Effect [2]: 20.2%
- Percent Effect [3]: -9.5%
- Percent Effect [4]: 4.75%
- Percent Effect (Trypanosoma cruzi): 4.63%
- Percent Effect [5]: -2.66%
- Percent Effect [6]: 10.1%
- Percent Effect (Homo sapiens): 20.8%
- Percent Effect [7]: 8.37%
- Percent Effect [8]: 24.1%
- Percent Effect [9]: -9.65%

SMILES: COc1ccc(CCN2CCC(N3CCN(C)C3=O)CC2)cc1
- Percent Effect [1]: -6.17%
- Percent Effect [2]: 13%
- Percent Effect [3]: 0.0857%
- Percent Effect [4]: 0.317%
- Percent Effect (Trypanosoma cruzi): -1.87%
- Percent Effect [5]: -4.98%
- Percent Effect [6]: 8.45%
- Percent Effect (Homo sapiens): 4.3%
- Percent Effect [7]: 4.85%
- Percent Effect [8]: 12.2%
- Percent Effect [9]: -7.97%

SMILES: CC(C)C1CN(C(=O)c2nccnc2N)CCS1 (stereo unspecified)
- Percent Effect [1]: -2.86%
- Percent Effect [2]: 10.4%
- Percent Effect [3]: -7.56%
- Percent Effect [4]: 11%
- Percent Effect (Trypanosoma cruzi): 3.83%
- Percent Effect [5]: -92.4%
- Percent Effect [6]: 6.32%
- Percent Effect (Homo sapiens): 14.5%
- Percent Effect [7]: 3.23%
- Percent Effect [8]: 8.64%
- Percent Effect [9]: -9.31%

SMILES: Cc1ncsc1C(=O)NCCn1nc2ccccn2c1=O
- Percent Effect [1]: -2.94%
- Percent Effect [2]: 13.5%
- Percent Effect [3]: 0.246%
- Percent Effect [4]: -6.32%
- Percent Effect (Trypanosoma cruzi): -3.44%
- Percent Effect [5]: 2.03%
- Percent Effect [6]: 2.51%
- Percent Effect (Homo sapiens): 13.6%
- Percent Effect [7]: 8.91%
- Percent Effect [8]: 15.8%
- Percent Effect [9]: -7.12%

SMILES: COc1ccc(Br)c(C(=O)NCC2CCN(S(=O)(=O)C3CC3)CC2)c1
- Percent Effect [1]: -4.34%
- Percent Effect [2]: 19.2%
- Percent Effect [3]: -7.39%
- Percent Effect [4]: 14%
- Percent Effect (Trypanosoma cruzi): 6.07%
- Percent Effect [5]: -3.18%
- Percent Effect [6]: 19.5%
- Percent Effect (Homo sapiens): 20.3%
- Percent Effect [7]: 4.3%
- Percent Effect [8]: 17.5%
- Percent Effect [9]: -9.38%

SMILES: CNC(=O)CS(=O)(=O)Cc1coc(-c2ccc(F)cc2)n1
- Percent Effect [1]: -2.82%
- Percent Effect [2]: 5.41%
- Percent Effect [3]: -2.17%
- Percent Effect [4]: 1.48%
- Percent Effect (Trypanosoma cruzi): 3.67%
- Percent Effect [5]: 2.38%
- Percent Effect [6]: 7.59%
- Percent Effect (Homo sapiens): -3.27%
- Percent Effect [7]: 5.82%
- Percent Effect [8]: 12.2%
- Percent Effect [9]: -1.98%

SMILES: Cc1ccc(N2CCCC(NCc3ccc(C)o3)C2)nn1 (stereo unspecified)
- Percent Effect [1]: -0.735%
- Percent Effect [2]: 6.33%
- Percent Effect [3]: 1.51%
- Percent Effect [4]: -2.46%
- Percent Effect (Trypanosoma cruzi): 4%
- Percent Effect [5]: -1.5%
- Percent Effect [6]: 28.8%
- Percent Effect (Homo sapiens): -8.15%
- Percent Effect [7]: 5.21%
- Percent Effect [8]: 10.1%
- Percent Effect [9]: -15.2%

SMILES: Cc1cnn(Cc2cc(F)ccc2F)c1NC(=O)NC1CC1
- Percent Effect [1]: -4.44%
- Percent Effect [2]: 16%
- Percent Effect [3]: -4.15%
- Percent Effect [4]: 41.4%
- Percent Effect (Trypanosoma cruzi): 5.94%
- Percent Effect [5]: 29.7%
- Percent Effect [6]: 15.5%
- Percent Effect (Homo sapiens): 10.9%
- Percent Effect [7]: -16.9%
- Percent Effect [8]: 21%
- Percent Effect [9]: -4.35%

SMILES: O=C(NCCN1CCCCCC1=O)c1n[nH]c(=O)c2ccccc12
- Percent Effect [1]: -2.33%
- Percent Effect [2]: 15.6%
- Percent Effect [3]: 17.8%
- Percent Effect [4]: -3.89%
- Percent Effect (Trypanosoma cruzi): -11.1%
- Percent Effect [5]: 2.13%
- Percent Effect [6]: 6.42%
- Percent Effect (Homo sapiens): 27.5%
- Percent Effect [7]: -6.8%
- Percent Effect [8]: 9.76%
- Percent Effect [9]: -3%
